Among all 5,500 compounds or so, about 2,000 (36%) were called active. Another 18% or so got no clear call; they are omitted. Cut-off read from the data, not from the text of the source: active = normalized growth mostly below about 0.91 (no sharp cut-off); inconclusive = no clear call, values can overlap the other calls; inactive = mostly above about 0.92. This is one part of the list.
Assay: chemical genetic growth profiling, strain panel (AID 1159580);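 note: tested at 20 µM; growth read once vehicle control cultures reached saturation at 30 °C; 1 = growth at the plate median or of vehicle wells; lower values mean less growth of the strain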
Conditions: S. cerevisiae deletion strains, growth OD
[1] = locus YDR150W, strain NUM1, active compounds read low
[2] = locus YGR078C, strain PAC10, active compounds read low
[3] = locus YJR075W, strain HOC1, active compounds read low
[4] = locus YMR263W, strain SAP30, active compounds read low

Measured: normalized growth

OC[C@H]1O[C@@H](n2cnc3c(NCCc4ccccc4)ncnc32)C(O)[C@H]1O (some centres undefined)
inactive: locus YAL040C, strain CLN3, active compounds read low 0.979 | locus YCL061C, strain MRC1 (second series), active compounds read low 0.999 | [1] 0.993 | locus YDR363W, strain ESC2, active compounds read low 0.954 | locus YER002W, strain NOP16, active compounds read low 1.02 | [2] 0.996 | [3] 0.993 | [4] 0.998 | locus YMR307W, strain GAS1, active compounds read low 0.997 | locus YNL128W, strain TEP1, active compounds read low 0.989 | locus YNL175C, strain NOP13, active compounds read low 0.991 | locus YNL197C, strain WHI3, active compounds read low 0.991 | locus YNL224C, strain SQS1, active compounds read low 1.01 | locus YOR083W, strain WHI5 (second series), active compounds read low 0.997

Cc1cc(C)c(I)c(C)c1
inactive: locus YAL013W, strain DEP1, active compounds read low 1 | locus YBR229C, strain ROT2, active compounds read low 1.02 | locus YDL101C, strain DUN1, active compounds read low 0.987 | [1] 0.984 | locus YEL061C, strain CIN8, active compounds read low 1.05 | [2] 0.995 | locus YHR030C, strain SLT2, active compounds read low 1.12 | locus YHR087W, strain rtc3, active compounds read low 1.09 | locus YJR043C, strain POL32, active compounds read low 1.01 | [3] 1.02 | locus YKL190W, strain CNB1, active compounds read low 0.99 | locus YLR039C, strain RIC1, active compounds read low 1.05 | locus YLR058C, strain SHM2 (second series), active compounds read low 1.02 | locus YLR085C, strain ARP6, active compounds read low 1.01 | locus YLR262C, strain YPT6, active compounds read low 1.05 | locus YML094W, strain GIM5, active compounds read low 1.02 | locus YMR219W, strain ESC1, active compounds read low 1.01 | [4] 1.02 | locus YNL153C, strain GIM3, active compounds read low 0.999 | locus YNL298W, strain CLA4 (second series), active compounds read low 1.04 | locus YNL322C, strain KRE1, active compounds read low 1 | locus YNR030W, strain Alg12, active compounds read low 1.03 | locus YPL055C, strain LGE1, active compounds read low 1.02 | locus YPL241C, strain CIN2, active compounds read low 1.02 | locus YPR135W, strain CTF4, active compounds read low 0.963
